Assay results reported in PubChem BioAssay AID652257 (The Scripps Research Institute Molecular Screening Center, 2013).
Hit rate of the full screen: of about 370,000 compounds, about 4,800 (1.3%) were called active.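 How the source made its calls: active means inhibition above about 21% made by adding two undisclosed values (limit read from the data); inactive means the rest.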 The sample as a whole holds a higher share of actives than the screen did.

Each molecule was assayed against Protein arginine N-methyltransferase 1 (Homo sapiens) (UniProt Q99873) (assay: human PRMT1 activity-probe blockers – biochemical, fluorescence polarization, primary screen (AID 652257)). Details: recombinant PRMT1, activity-based probe fluorescence polarization; at 2.79 µM; stronger effect = higher value.
Chain of Protein arginine N-methyltransferase 1 (Homo sapiens) (Q99873 whole entry, looked up): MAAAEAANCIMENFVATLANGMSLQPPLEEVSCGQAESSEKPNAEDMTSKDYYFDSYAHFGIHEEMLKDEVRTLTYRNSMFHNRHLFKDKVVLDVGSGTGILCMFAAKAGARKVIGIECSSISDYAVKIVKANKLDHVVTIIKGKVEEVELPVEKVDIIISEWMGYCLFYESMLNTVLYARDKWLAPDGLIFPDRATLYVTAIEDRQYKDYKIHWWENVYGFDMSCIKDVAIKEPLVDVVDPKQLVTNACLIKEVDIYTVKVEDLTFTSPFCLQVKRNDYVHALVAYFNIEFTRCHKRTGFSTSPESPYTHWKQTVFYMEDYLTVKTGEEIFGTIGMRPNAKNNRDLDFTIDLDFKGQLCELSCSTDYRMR

inhibition, active:
COc1cc(/C=C2/C(=O)NN(c3ccc(F)cc3)C2=O)cc([N+](=O)[O-])c1O 22.9%
Cc1ccc(/C=C/C(=O)Nc2cc(S(=O)(=O)N3CCCCCC3)ccc2OCC(F)(F)F)o1 24.7%
NC(=O)c1c(Nc2nc3c(F)cccc3s2)sc2c1CCCC2 48.8%
CCC(c1nnnn1Cc1ccco1)N(Cc1cc2cc(OC)ccc2[nH]c1=O)C1CCCCC1 (configuration not stated) 35.9%
Cc1cccc(NC(=O)CSC(N)=O)c1C 35.8%
COCCNC(=S)Nc1cc(S(=O)(=O)N2CCOCC2)ccc1N1CCCCC1 29.6%
CCc1ccc(NC2Nc3cc(C)nn3S2)cc1 (configuration not stated) 30.6%
CC(=O)N1C(=O)/C(=C2\SC(=S)N(NC(=O)c3ccc(O)cc3)C2=O)c2ccccc21 37.7%
Cc1cc(C(=O)NN=C/C=C/c2ccco2)n[nH]1 39.4%
COc1cccc(NC(=O)CSc2nccn(-c3ccc4c(c3)OCCO4)c2=O)c1 29.1%
Cc1ccc(/C=C/C(=O)Nc2ccc([N+](=O)[O-])c(NC(=O)/C=C/c3ccc(C)o3)c2)o1 41.1%
FC(F)(F)c1nc2ccccc2nc1N/N=C/c1ccc(Cl)cc1 66.9%
COc1ncnc2c1N=C1CC(C)(C)CC(N)=C1S2 33.2%
O=C(Nc1ccc(S(=O)(=O)N2CCOCC2)cc1)c1ccc2ncsc2c1 22.4%
COC(=O)C[n+]1cccc2ccccc21 38.1%
CCOC(=O)c1cc2n(c1N)-c1ccccc1C2=O 29.4%
CCN1/C(=C/C(=S)Nc2ccccc2)Sc2ccccc21 64.6%
CC(=O)N1CC(C)c2scc(C)[n+]2-c2ccccc21 (configuration not stated) 53.9%

inhibition, inactive:
CC12CCC(C(=O)N(CCC#N)CCC#N)(CC1=O)C2(C)C (configuration not stated) -1.4%
COc1c(C(=O)N2CCCC2)ccc2ccccc12 1.75%
CN=C(c1ccccc1)c1c(C)cccc1C -2.83%
CCOC(=O)/C=C/C(=O)OCC(=O)NC(c1ccccc1)c1ccccc1 8.52%
CCN(C(=O)c1ccc(Br)cc1)c1ccccc1 -3.92%
Cc1ccccc1CN1CCCCC(NC(=O)c2cccc(C#N)c2)C1=O (configuration not stated) 1.34%
Fc1ccc2nc(COCc3nc4ccc(F)cc4[nH]3)[nH]c2c1 -1.38%
CCC(=O)Nc1ccc2c(c1)C(=O)N(C)[C@@H]1CC[C@@H](CC(=O)NCCc3ccccc3)O[C@H]1CO2 1.16%
COC(=O)[C@]12C[C@H](CC(=O)NCC34CC5CC(CC(C5)C3)C4)C(=O)N(Cc3ccc(Cl)cc3Cl)C1=C[C@H](COCc1ccccc1)O[C@@H]2C 2.58%
Cc1cccc(C)c1NC(=O)C(c1cccc(F)c1)N1CCN(C)CC1 (configuration not stated) -4.4%
CCOC(=O)[C@]12CCCC=C1N(Cc1ccc(OC)cc1)C(=O)[C@@H]2CC(=O)N1CCOCC1 -1.02%
COc1ccc(CSc2nnc(SCC(=O)Nc3ccccc3C(F)(F)F)s2)cc1 -1.07%
COc1ccc(Cl)cc1NS(=O)(=O)c1cccc(C(=O)NC2CCC(O)CC2)c1 (configuration not stated) -6.68%
CCN(C(=O)CSc1cccc[n+]1[O-])c1ccccc1 -2.83%
O=C(Nc1cccc(F)c1)c1coc(=O)c(Br)c1 5.43%
COc1ccc(OCc2n[nH]c(=S)n2N)cc1 4.04%
Cc1ccccc1-c1nc(CS(=O)(=O)CC(=O)NC(C)c2ccccc2)c(C)o1 (configuration not stated) -4.8%
CC(C)(C)OC(=O)NCc1cc(F)ccc1/C=C/S(=O)(=O)NCCc1ccccc1 -0.49%
CC1Cn2c(nnc2-c2cccs2)S1 (configuration not stated) 5.98%
Cn1ccnc1SCC(=O)Nc1ccc2c(c1)OCCO2 5.34%
CC(NCc1ccco1)C(=O)N1CCCCC1 (configuration not stated) -2.09%
COc1ccc(Cl)cc1C=CC=Nc1ccc(S(N)(=O)=O)cc1 -7.11%
CCOc1ccc(NC(=O)CCCCCN2C(=O)[C@@H]3Cc4ccccc4CN3C2=O)cc1 0.46%
Cc1ccc(C(c2sc3nc(C)nn3c2O)N2CCN(c3ccccc3)CC2)cc1 (configuration not stated) -1.11%
C[n+]1ccc(/C=C/c2c[nH]c3ccccc23)cc1 4.53%
C=CS(=O)(=O)N(Cc1nnn(Cc2ccccc2)c1Br)[C@H](C(=O)OC)C(C)C -6.2%
COC1=CC(=O)OC(c2ccc(OC)cc2)C1 (configuration not stated) -1.99%
CCNC(=O)CC1C(=O)N(c2ccc(F)cc2)C(=O)N1CCc1sccc1C (configuration not stated) -2.07%
CCOC(=O)N1CCN(C(c2ccnc3ccccc23)c2nnnn2-c2c(C)cccc2C)CC1 (configuration not stated) -3.34%
NS(=O)(=O)c1cccc(NC(=O)COC(=O)/C=C/c2ccco2)c1 8.16%
COCCNC(=O)C(c1ccc(C)cc1)N(C(=O)CCC(=O)Nc1ccccn1)c1cccc(C)c1 (configuration not stated) -0.11%
CSc1cccc(NC(=O)CN2C(=O)COc3ccc(S(=O)(=O)N4CCOCC4)cc32)c1 -1.34%
COC(=O)[C@]12C[C@H](CC(=O)N3CCN(C(=O)C4CC4)CC3)C(=O)N(CCC3=CCCCC3)C1=C[C@H](C(C)C)O[C@@H]2C1CC1 1.61%
CC(C)(C)OC(=O)NCCc1ccccc1/C=C/S(=O)(=O)NCc1ccc(F)cc1 0.24%
CCOC(=O)c1cc2c(ccn2C)n1CC(=O)N1CCC(C)CC1 1.01%
O=C(COC(=O)Cn1[nH]c(=O)c2ccccc2c1=O)Nc1ncc(Cl)cc1Cl -0.63%
COc1ccc(CSc2nnc(-c3cccc(C)c3)n2C)cc1 8.96%
CC(=O)N/C(=C\c1ccccc1)C(=O)OC(C)C(=O)N(C)c1ccccc1 (configuration not stated) -2.28%
CC(C)c1ccc(C2C(C#N)=C(N)Oc3c2oc(CO)cc3=O)cc1 (configuration not stated) 2.64%
COC(=O)[C@]1(C#N)CC(=O)N(CC2CCCCC2)[C@@H]1c1ccccc1 -3.09%
C=C(C)C#CC(Cc1ccccc1)NCC1CC1 (configuration not stated) 7.99%
O=C(Nc1ccc(F)cc1)c1cccnc1N1CCOCC1 0.36%
CCOc1ccc(-n2c(SCC(=O)Nc3cc(C)c(NC(=O)c4ccccc4)cc3OC)nnc2-c2cccs2)cc1 2.3%
CC(C)(C)c1cc(CN2CCN(CCC#N)CC2)cc(C(C)(C)C)c1O 9%
Cc1cc(C)cc(NC(=O)N2CCC(N(C)CCC(C)C)CC2)c1 -0.26%
CCOC(=O)[C@@]12CN(C(=O)OC(C)(C)C)CC=C1N(Cc1ccc(OC)cc1)C(=O)[C@H]2CC(=O)NCc1ccc(OC)c(OC)c1 -3.24%
Cc1cccc(C)c1NC(=O)N1CC(C)OC(C)C1 (configuration not stated) 1.08%
CC1Cc2ccccc2N1CC(=O)Nc1ccc(S(N)(=O)=O)cc1 (configuration not stated) -0.96%
CCOC(=O)c1cccc(NC(=O)CN(C)S(=O)(=O)c2ccc(-c3cocn3)s2)c1 -6.43%
O=C(Nc1cccc(Cl)c1)OC1CC2CC1[C@H]1CCCCN1[C@H]2Cc1ccccc1 (some centres not stated) 1.47%
C=CCN(C(=O)[C@@H](CCCC)[C@@H](O)c1ccc(Cl)cc1)c1ccccc1 -0.47%
Cc1ccc(CN(C)C[C@@H]2OCc3cnnn3CCCC(=O)N([C@@H](C)CO)C[C@H]2C)cc1 -5.16%
COC(=O)C[C@@H]1CC[C@@H]2[C@@H](COc3ccc(NC(=O)Nc4ccc(F)c(F)c4)cc3C(=O)N2C)O1 -0.15%
O=C(CSc1nnc(-c2ccccn2)n1-c1ccccc1)Nc1ccc2cn[nH]c2c1 1.03%
COC(=O)CC1CCc2cc(C)cc(C(CC(C)C)NC(=O)[C@H](CC(C)C)NC(=O)OCc3ccccc3)c2O1 (some centres not stated) -2.67%
NC(=O)c1ncn([C@@H]2O[C@H](CNCc3cnc(N4CCOCC4)s3)[C@@H](O)[C@H]2O)n1 -0.65%
CCOc1ccc2[nH]c(=S)sc2c1 10.4%
CC(NCCc1ccc(S(N)(=O)=O)cc1)C(=O)NCc1ccccc1 (configuration not stated) -3.01%
C=CCOC/C=C/C#CCN(CC=C)Cc1ccc(OC)cc1OC -0.66%
CCN(CC)C(=O)CC[C@@H]1CC[C@]2(CCCN(S(=O)(=O)C3CCCCC3)C2)O1 8.38%
O=C(c1ccccc1)c1ccc(-c2ccccc2C(=O)NC2CCCCN(Cc3ccc(Cl)cc3)C2=O)cc1 (configuration not stated) -3.72%
COc1ccc(S(=O)(=O)N(C)C[C@@H]2Oc3ccc(NS(=O)(=O)c4cn(C)cn4)cc3C(=O)N([C@@H](C)CO)C[C@@H]2C)cc1 0.38%
Cc1cc(C)c(NC(=O)CN2CCOCCOCCOCCOCC2)c(C)c1 -1.78%
C#CCN([C@@H](C)C(=O)OCC)S(=O)(=O)c1ccc(Br)cc1F -2.15%
COC(=O)c1cccc(Cn2ccc3ccc(-c4ccc5ccn(C(=O)c6ccccc6C)c5c4)cc32)c1 1.92%
N[C@@H](Cc1ccccc1)C(=O)N1CCC[C@@H]1C(=O)N1CCC2CCN(S(=O)(=O)c3ccccc3)CC21 (some centres not stated) 3.14%
COc1ccc(CN2C(=O)C(CC(=O)NCCCCc3ccccc3)CC(C(=O)N3CCOCC3)=C2C)cc1 (configuration not stated) -9.04%
CCOC(=O)[C@]12CCCC=C1N(CCCOC)C(=O)[C@@H]2CC(=O)N1CCOCC1 -11.2%
O=C(CCCCCN1C(=O)C2C3C=CC(C3)C2C1=O)Nc1ccccc1 (configuration not stated) -2.78%
